Test in all cases: NCI-60 one-dose screen, 48 h (100 = growth as untreated, 0 = no growth, -100 = all killed)
Holding throughout (settings): 10 µM

In test [1] the test system is RPMI-8226 leukemia.
Test [2] concerns OVCAR-8 ovarian.
For test [3], the system named is OVCAR-5 ovarian.
For test [4], the system named is OVCAR-4 ovarian.
The test system of test [5] is SK-OV-3 ovarian.
The subject of test [6] is IGROV1 ovarian.
Test [7] deals with OVCAR-3 ovarian.
Test [8] relates to HS 578T breast.
Test [9] concerns NCI/ADR-RES ovarian.
The test system of test [10] is T-47D breast.
Test [11] concerns BT-549 breast.
In test [12] the test system is MDA-MB-435 melanoma.
In test [13] the test system is SW-620 colon.
For test [14], the system named is MCF7 breast.
Test [15] has as its system HCT-116 colon.
Test [16] concerns HCC-2998 colon.
The subject of test [17] is KM12 colon.

This is part of a sample that, as a whole, favours compounds with a hit. Of some 83,000 tested, about 20% had one in any assay.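 Growth was measured after 48 h exposure to one concentration of compound in 96-well plates. Values under 10 count as active.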 A number with no mark means an inactive call. Calls of active or inactive are those of the source.

`COc1cc(/C=C/C(=O)c2ccc(Cl)cc2)ccc1OS(=O)(=O)c1ccc(C)cc1`: the growth is -16.7% (active) in [1]; 83.8% in [2]; 111% in test [3]; 92.5% in test [4]; 96.8% in [5]; 97.9% in [6]. Further, the growth in [7] was 80.7%; in [8] it was 129%; in test [9] it was 81.4%; in test [10], 76.8%; in test [11], 134%; in test [12], 81.2%. The growth in test [13] is 6.82% (active); in test [14], 11.2%; in test [15], 12.9%; in test [16], 112%; in test [17] it was 81.2%.

Consider `COc1ccc(-c2nn(-c3cccc(NC(=O)Nc4cc(C(F)(F)F)cc(C(F)(F)F)c4)c3)cc2-c2ccncc2)cc1Cl`, for which the growth in [1] was -25.1% (active); in [2], 1.12% (active); in test [3] it was 18.7%; in test [4], 16.4%; in test [5] it was 8.88% (active); in test [6] it was 4.91% (active). The growth in test [7] was 5.75% (active); in test [8], 0.225% (active); in test [9] it was 5.83% (active); in test [10] it was 2.31% (active); in [11], -1.8% (active); in test [12], -42.8% (active). Also, the growth in test [13] was 10.9%; in [14], 0.561% (active); in [15] it was -22% (active); in test [16], 8.03% (active); in test [17] it was -2.5% (active).

As for `CC(=O)n1c(-c2ccc(Cl)c(Cl)c2)cn(-c2ccc(Cl)cc2)c1=O`, the growth in test [1] is -10.9% (active); in test [2], 20.8%; in test [3], 42.4%; in test [4], 5.33% (active); in test [5] it was 19.1%; in test [6], 4.07% (active). Moreover, the growth in test [7] is 3.73% (active); in test [8], -15.5% (active); in [9], 11.8%; in test [10], -47.1% (active); in [11], 0.373% (active); in test [12], 32%. In addition, the growth in test [13] is 38.7%; in [14] it was 21.9%; in test [15], 17.8%; in test [16] it was 21.6%; in test [17] it was 49.8%.

Take `Cc1nc2ccccc2c(N)c1-c1cc(C)c2c(C)nc3ccccc3c2n1`: the growth in test [1] was -40.9% (active); in test [2], -29.4% (active); in test [3], 32.4%; in test [4], -64.1% (active); in test [5] it was 96.7%; in [6], -92% (active). Further, the growth was -96.6% (active) in test [7]; -32.3% (active) in test [8]; 43.8% in test [9]; -20.4% (active) in [10]; 58.2% in test [11]; 69.4% in test [12]. Besides, the growth is -65.7% (active) in test [13]; 31.2% in [14]; -82.1% (active) in [15]; -35% (active) in test [16]; -83.2% (active) in test [17].

On to `CCCCOc1ccc(NC(=O)Nc2nnc(C)s2)cc1`, for which the growth in [1] was 80.8%; in test [2], 90.5%; in test [3], 102%; in test [4], 100%; in test [5], 102%; in test [6], 91.6%. The growth in [7] was 120%; in [8] it was 116%; in test [9], 93.3%; in test [10], 77.9%; in test [11] it was 110%; in test [12], 101%. Moreover, the growth is 111% in [13]; 88.1% in test [14]; 94.9% in test [15]; 93.2% in test [16]; 103% in test [17].

With `COc1cc2cc3c(nc2cc1OC)CCN3Cc1ccc(NC(=O)c2ccc(Cl)c(C(F)(F)F)c2)cc1`, the growth in test [1] was 91.2%; in [2], 88.6%; in [3] it was 99.5%; in test [4] it was 80.4%; in [5], 91.7%; in [6], 78.5%. The growth is 94.3% in test [7]; 98.5% in test [8]; 99.4% in [9]; 64.2% in [10]; 112% in test [11]; 95.6% in test [12]. Also, the growth in test [13] is 114%; in test [14] it was 15%; in [15], 93.4%; in test [16], 91.2%; in [17], 109%.

For the compound `Cc1ccc(C(=O)Nc2cccc(F)c2)cc1NC(=O)C1(c2ncnc3[nH]ccc23)CC1`, the growth in test [1] was 83.2%; in test [2] it was 89.7%; in [3], 83.6%; in test [4] it was 101%; in test [5], 91.1%; in test [6] it was 90.3%. The growth in test [7] was 103%; in [8], 74%; in test [9], 92%; in [10], 74.1%; in test [11] it was 93.4%; in [12], 74%. Besides, the growth in test [13] is 67%; in [14] it was 87.1%; in test [15] it was 44.5%; in test [16] it was 60.5%; in test [17], 82.7%.

Consider `NC(=O)c1ccc(-c2cccc3c(=O)nc(N4CCOCC4)oc23)cc1`, for which the growth was 104% in test [1]; 101% in test [2]; 96.8% in test [3]; 90.5% in test [4]; 103% in test [5]; 103% in test [6]. For the same compound, the growth in [7] was 99.4%; in test [8] it was 97.2%; in test [9], 97.3%; in test [10], 87.8%; in test [11] it was 98.1%; in test [12], 107%. Moreover, the growth was 104% in test [13]; 90.3% in [14]; 104% in [15]; 101% in test [16]; 97.6% in test [17].

For the compound `CN(C)CCCn1c(=O)c2ccccc2c2cnc3[nH]ccc3c21`, the growth in test [1] is -23.6% (active); in test [2], 6.28% (active); in [3], 19.5%; in test [4] it was 2.71% (active); in test [5], 4.51% (active); in [6] it was 9.28% (active). Also, the growth in test [7] is 17.9%; in [8], 24.8%; in [9], 26.5%; in test [10], -11.3% (active); in test [11], 34.1%; in test [12] it was 11.9%. In addition, the growth in [13] was 5.02% (active); in test [14], 1.25% (active); in test [15], 2.85% (active); in [16], 30.3%; in [17], 9.58% (active).

The values are drawn from PubChem BioAssay (NCI).
